IL-2 act: qHTS of IL-2 Activators | IL-2 activation reporter assay, cell-based qHTS; stimulated with anti-CD3/CD4/CD28 beads; in transgenic mouse T cells | activation, % (series mostly up to about 46 µM) | 360,000 compounds, 0.065% hits | AID 652025, 2013; in the data active means activation above about 50%; inconclusive means mostly about 30% to 49%
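EGFP and DsRed fluorescence is measured by plate cytometry in unstimulated transgenic mouse T cells exposed to compound for 60 minutes, then stimulated 18 hours at 37 degrees C with anti-CD3/anti-CD4 beads plus anti-CD28.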
TCR activator: Activators of T cell receptors: qHTS campaign. primary human leukocytes, anti-CD3, IL-2 HTRF, 48 h. Potency, µM (titrated, usually from 9.22 µM), actives largely listed as activators. 330,000 tested, under 10 active. AID 504894, 2011
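Primary human leukocytes were stimulated with a-CD3 beads plus compounds for 48 hr without co-stimulation; secreted IL-2 was quantified by HTRF using a-IL-2-K (europium cryptate) and a-IL-2-d2, excited at 320nm with acceptor emission read at 665nm.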
BRCA1 expr up: qHTS Assay to Identify Small Molecule Activators of BRCA1 Expression | MCF7-BRCA1-FFLuc reporter, luminescence, 48 h; response scale: scaled: vehicle 0%, 10 µM genistein 100% | Potency, µM (highest dose often 46.1 µM), actives largely listed as activators | 380,000 compounds, 1.1% hits | AID 624202, 2012; further: nearly all actives have a fitted effect of over 80% in size
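Cells: MCF7-BRCA1-FFLuc, 2000/well. Exposure: 48 h, 37 °C, 5% CO2. Read: luminescence, 15 min post-substrate. Controls: genistein 10 microM (maximal activation), DMSO (neutral).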
p53 reactivator: qHTS assay for re-activators of p53 using a Luc reporter; Potency, µM (highest dose often 92.2 µM), usual class: activators; H1299 p53-A138V BP100-luciferase reporter, luminescence, 24 h; 320,000 compounds, 0.063% hits; further: nearly all actives have a fitted effect of over 45% in size
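H1299 (p53-null), stable ts p53-A138V + BP100-Luc; 1000 cells/well, Opti-MEM/10% FBS; cpd 4 pt, 1:5; 24 h, 37 deg C, 5% CO2; detection reagent 10 min RT; luminescence.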
uPA surface inh: qHTS for Inhibitors of Cell Surface uPA Generation. AID 540303, 2011. 330,000 compounds, 0.31% hits. Potency, µM (top dose mostly 38.3 µM), most hits filed as inhibitors. cell surface uPA generation assay, qHTS; active means well fitted inhibition curve with a large enough effect; inconclusive means small, poorly fitted or top-dose-only effect; inactive means no such curve, though single readings can be large or run the other way; tested in mouse RAW 264.7 cells; further: nearly all actives have a fitted effect of over 55% in size
A number is an active result; [ ] = dose if it differs, or a comment. Rows were chosen to be rich in hits. Some 1.4% of all compounds tested hit in one or more screens of this group. Unless noted, the call rests on the fitted dose curve; in most records, active means well fitted curve in the direction sought with a large enough effect; inconclusive means small, poorly fitted or top-dose-only effect, or another doubt; inactive means no such curve, though single readings can be large; an effect the other way counts as inactive or inconclusive.

How did CN(C)c1ccc(/C=C/c2nc3ccccc3c(=O)[nH]2)cc1 do in these assays?
IL-2 act: 61; TCR activator: inactive; BRCA1 expr up: inconclusive; p53 reactivator: inactive; uPA surface inh: inactive

What do the screens show for `CCOC(=O)N/N=C/c1c(F)cccc1F`?
IL-2 act: inactive; TCR activator: inactive; BRCA1 expr up: inactive; p53 reactivator: inconclusive; uPA surface inh: inactive

Results for O=C(Cc1ccccc1)Nc1ccc(NC(=O)c2ccco2)nc1 ?
IL-2 act: inactive; TCR activator: inactive; BRCA1 expr up: 5.62µM; p53 reactivator: inconclusive; uPA surface inh: inactive

Results for COc1cc(OC)c(C2=NOC(C(=O)NCc3cccnc3)C2)cc1Cl (centres undefined) ?
IL-2 act: inactive; TCR activator: inactive; BRCA1 expr up: inactive; p53 reactivator: inactive; uPA surface inh: 10µM

How did CCN(CC)C(=O)Cn1c(=O)c2ccccc2n2c(=S)sc(-c3cccc(C)c3)c12 do in these assays?
IL-2 act: 94; TCR activator: inactive; BRCA1 expr up: inactive; p53 reactivator: inactive; uPA surface inh: inactive

What do the screens show for `COc1cc(CN2CCc3ccccc3C2)ccc1O`?
IL-2 act: inactive; TCR activator: inactive; BRCA1 expr up: inactive; p53 reactivator: inactive; uPA surface inh: 2.82µM

How did N/C(=N\OC(=O)/C=C/c1ccccc1Cl)c1ccccn1 do in these assays?
IL-2 act: inactive; TCR activator: inactive; BRCA1 expr up: inactive; p53 reactivator: inactive; uPA surface inh: 3.55µM

How did CCOc1ccc(/C=N/NC(=O)Nc2ccccc2)cc1 do in these assays?
IL-2 act: inactive; TCR activator: inactive; BRCA1 expr up: inconclusive; p53 reactivator: inactive; uPA surface inh: inactive

What do the screens show for `Cc1ccc(-c2noc(-c3ccc(NC4CCCC4)c([N+](=O)[O-])c3)n2)cc1`?
BRCA1 expr up: inactive

What do the screens show for `CCOC(=O)Cn1cc(C#N)c2ccccc21`?
IL-2 act: inactive; TCR activator: inactive; BRCA1 expr up: inactive; p53 reactivator: inactive; uPA surface inh: inactive

What do the screens show for `COc1ccc(Cl)cc1C(=O)O/N=C(\N)c1ccccn1`?
IL-2 act: inactive; TCR activator: inactive; BRCA1 expr up: inactive; p53 reactivator: inconclusive; uPA surface inh: 10µM

What do the screens show for `O=c1[nH]cnc2sc(-c3ccccc3)cc12`?
IL-2 act: inactive; TCR activator: inactive; BRCA1 expr up: 12.6µM; p53 reactivator: inactive; uPA surface inh: inactive

How did C/C(=N\Nc1nc2ccccc2[nH]1)c1ccccn1 do in these assays?
p53 reactivator: 8.91µM

Results for CCc1ccc(NC(=O)CCc2c(C)nn(-c3ccc(N4CCCCC4)nn3)c2C)cc1 ?
IL-2 act: inactive; TCR activator: inactive; BRCA1 expr up: inconclusive; p53 reactivator: inconclusive; uPA surface inh: inactive

What do the screens show for `O=C(Nc1cccc(Cl)c1)Nc1nccs1`?
IL-2 act: inactive; TCR activator: inactive; BRCA1 expr up: inactive[1.84 µM]; p53 reactivator: inconclusive; uPA surface inh: inactive

Results for O=c1[nH]c(/C=C/c2ccccn2)nc2ccccc12 ?
IL-2 act: inactive; TCR activator: inactive; BRCA1 expr up: inactive; p53 reactivator: 11µM; uPA surface inh: inconclusive

What do the screens show for `CC(C)(O)C(=O)N/N=C\c1ccc(OC/C=C/c2ccccc2)cc1`?
IL-2 act: inactive; TCR activator: inactive; BRCA1 expr up: inconclusive; p53 reactivator: inconclusive; uPA surface inh: inactive

What do the screens show for `O=C(CSc1nnc(-c2ccc(OC(F)F)cc2)o1)N1CCOCC1`?
IL-2 act: inactive; TCR activator: inactive; BRCA1 expr up: 13µM; p53 reactivator: inconclusive; uPA surface inh: inactive

How did CCOc1ccc2c(c1)C(C)=CC(C)(C)N2S(=O)(=O)c1ccc(F)cc1 do in these assays?
IL-2 act: inactive; TCR activator: inactive; BRCA1 expr up: inactive; uPA surface inh: 8.91µM

Results for CN(C)c1ccc(/C=C/c2cnnc3ccccc23)cc1 ?
BRCA1 expr up: inactive

Results for O=C(c1cc(-c2ccccc2)on1)N1CCCCCC1 ?
IL-2 act: inactive; TCR activator: inactive; BRCA1 expr up: 1.78µM; p53 reactivator: inactive; uPA surface inh: inactive

What do the screens show for `COc1ccc(C(=O)NCc2nnc(SCC(=O)Nc3ccc(F)cc3)n2-c2ccccc2)cc1`?
BRCA1 expr up: inactive

Results for Cc1cc(-c2ccc(S(=O)(=O)N(C)c3ccc(C)c(C)c3)s2)on1 ?
IL-2 act: inactive; TCR activator: inactive; BRCA1 expr up: inactive; p53 reactivator: inactive; uPA surface inh: inconclusive

What do the screens show for `Cc1nc2ccccc2c(=O)n1/N=C/c1ccccc1Cl`?
IL-2 act: inactive; TCR activator: inactive; BRCA1 expr up: 10µM; p53 reactivator: inconclusive; uPA surface inh: inactive

Results for O=C(CCCn1c(=O)c2ccccc2n(CC(=O)Nc2cccc(Cl)c2)c1=O)NCc1ccc2c(c1)OCO2 ?
BRCA1 expr up: inactive

Results for CCc1cccc(NC(=O)CN2C(=O)COc3ccc(S(=O)(=O)Nc4ccccc4)cc32)c1 ?
BRCA1 expr up: inactive

What do the screens show for `O=[N+]([O-])c1ccccc1OCc1nc(-c2cccs2)no1`?
IL-2 act: inactive; TCR activator: inactive; BRCA1 expr up: 2.82µM; p53 reactivator: inactive; uPA surface inh: inactive

What do the screens show for `Cc1ccc(S(=O)(=O)N(CC(=O)Nc2cccnc2)c2cccc(Br)c2)cc1`?
IL-2 act: inactive; TCR activator: inactive; BRCA1 expr up: inactive; p53 reactivator: inactive; uPA surface inh: inconclusive

Results for Cc1cccc(CSc2ncc(Cl)c(C(=O)Nc3sc4c(c3C#N)CCCC4)n2)c1 ?
BRCA1 expr up: inactive

How did O=C(CSc1ncccn1)Nc1ccc2[nH]c(=O)[nH]c2c1 do in these assays?
IL-2 act: inactive; TCR activator: inactive; BRCA1 expr up: inactive; p53 reactivator: inactive; uPA surface inh: inactive

What do the screens show for `CCOC(=O)N/N=C/c1ccccc1F`?
IL-2 act: inactive; TCR activator: inactive; BRCA1 expr up: 10µM; p53 reactivator: inconclusive; uPA surface inh: inactive

How did Cc1cc2oc(=O)cc(COC(=O)c3n[nH]c4ccccc34)c2cc1C do in these assays?
IL-2 act: inactive; TCR activator: inactive; BRCA1 expr up: inactive; p53 reactivator: inactive; uPA surface inh: inactive

How did O=[N+]([O-])c1cccc(/C=N/N2CCN(c3ccccn3)CC2)c1 do in these assays?
IL-2 act: inactive; TCR activator: inactive; BRCA1 expr up: 8.9µM; p53 reactivator: inactive; uPA surface inh: inactive

How did Cc1ccc(C(=O)NC(=S)N(C)C2CCCCC2)cc1 do in these assays?
IL-2 act: inactive; TCR activator: inactive; BRCA1 expr up: 8.91µM; p53 reactivator: inactive; uPA surface inh: inactive

Results for CCOC(=O)Cn1c(=O)n(CC2CCCO2)c2nc(-c3ccc(CC)cc3)nc(C(N)=O)c21 (centres undefined) ?
BRCA1 expr up: inactive

How did CC1(C)CC(=O)c2sc(NC(=O)c3ccco3)nc2C1 do in these assays?
IL-2 act: inactive; TCR activator: inactive; BRCA1 expr up: inactive; p53 reactivator: inconclusive; uPA surface inh: 10µM

Results for O=C(c1cc2cc(Cl)ccc2o1)N1CCCC1 ?
IL-2 act: inactive; TCR activator: inactive; BRCA1 expr up: inconclusive; p53 reactivator: inactive; uPA surface inh: inactive

Screening results (PubChem)
